KB-V1 cytotox = qHTS assay for MDR1-selective chemotherapeutics: Primary screen using the drug-selected MDR subline cells KB-V1; KB-V1 MDR cells viability, CellTiter-Glo, 72 h; Potency, µM (top dose mostly 46.1 µM), actives largely listed as cytotoxic; hit rate 3.4% among 400,000; further: nearly all actives have a fitted effect of over 60% in size
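Potencies derive from concentration-effect curves fitted to normalized luminescence (CellTiter-Glo) of KB-V1 cells treated for 72 h at 37 degrees C in phenol-red-free DMEM containing 10% FBS.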
RGS4 inh = Inhibitors of Regulator of G Protein Signaling (RGS) 4: qHTS; Regulator of G-protein signaling 4 (Homo sapiens), P49798; Transcreener GDP fluorescence polarization, RGS4-accelerated GTP hydrolysis; Potency, µM (series often up to 114 µM), actives largely listed as inhibitors; hit rate 0.039% among 390,000; further: nearly all actives have a fitted effect of over 75% in size
Target sequence (P49798 whole entry, looked up): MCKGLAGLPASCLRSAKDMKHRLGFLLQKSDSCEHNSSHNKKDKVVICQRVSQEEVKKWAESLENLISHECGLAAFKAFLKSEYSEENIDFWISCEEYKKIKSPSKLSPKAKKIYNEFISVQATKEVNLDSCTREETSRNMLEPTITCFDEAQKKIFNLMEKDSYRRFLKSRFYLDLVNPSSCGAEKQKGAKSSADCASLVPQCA
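MLSMR compounds (23 nl, pin-transferred) preincubated 10 min at room temperature with a 500nM (2x) first reagent, then RGS4 at 900nM (2x) plus Transcreener GDP mix added; fluorescence polarization (620/688 nm) read before and after 90 min at 30 °C.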
SW480 rerep = A quantitative high throughput screen for small molecules that induce DNA re-replication in SW480 colon adenocarcinoma cells | SW480 DNA re-replication, Hoechst DNA content imaging, 48 h | Potency, µM (titrated, usually from 46.1 µM), most hits filed as activators | hit rate 1.8% among 340,000; further: nearly all actives have a fitted effect of over 55% in size
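DNA re-replication was detected as more nuclei of elevated Hoechst intensity after 48 hr exposure to compound (23 nL pinned per well of 250 cells).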
MCF10A rerep = A quantitative high throughput screen for small molecules that induce DNA re-replication in MCF 10a normal breast cells; hit rate 2.9% among 350,000; MCF 10A DNA re-replication, Hoechst nuclear intensity, 48 h; AID 624296, 2012; Potency, µM (highest dose often 46.1 µM), hits mostly activators; further: nearly all actives have a fitted effect of over 50% in size
KB-3-1 cytotox = qHTS assay for MDR1-selective chemotherapeutics: Primary screen using the parental adenocarcinoma cell KB-3-1. KB-3-1 viability, CellTiter-Glo ATP luminescence, 72 h. AID 1347075, 2019. Potency, µM (series often up to 46.1 µM), usual class: cytotoxic. hit rate 1.4% among 400,000; further: nearly all actives have a fitted effect of over 60% in size
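Parental KB-3-1 viability, qHTS format: 72 h compound exposure, 37 °C; CellTiter-Glo; media-only wells and DMSO plates as controls; concentration-effect fits on corrected data.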
PTAP TSG101 blk = qHTS Assay for Iinhibitors of HIV-1 Budding by Blocking the Interaction of PTAP/TSG101; Potency, µM (highest dose often 115 µM), actives largely listed as inhibitors; Tumor susceptibility gene 101 protein (Homo sapiens), Q99816; Fluorescence polarization, FITC-PTAP peptide / Tsg101 binding; AID 493005, 2010; 340,000 tested, under 10 active; active means well fitted inhibition curve with a large enough effect in the main read-out, with a control signal flat, not every such curve was filed as active; inconclusive means small, poorly fitted or top-dose-only effect, or effect the other way, or a change in a side signal; inactive means no such curve, though single readings can be large or run the other way
Target sequence (Q99816 whole entry, looked up): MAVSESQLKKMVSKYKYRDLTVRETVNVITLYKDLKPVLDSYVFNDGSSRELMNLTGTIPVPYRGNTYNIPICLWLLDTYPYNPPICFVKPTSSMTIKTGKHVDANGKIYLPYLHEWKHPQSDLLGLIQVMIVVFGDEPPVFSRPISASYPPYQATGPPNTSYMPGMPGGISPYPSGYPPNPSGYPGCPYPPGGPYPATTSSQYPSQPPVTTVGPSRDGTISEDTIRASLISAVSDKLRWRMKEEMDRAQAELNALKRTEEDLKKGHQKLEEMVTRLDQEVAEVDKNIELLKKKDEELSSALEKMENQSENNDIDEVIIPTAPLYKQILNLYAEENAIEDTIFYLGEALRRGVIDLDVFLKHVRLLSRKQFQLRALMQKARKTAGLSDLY
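FP read-out: FITC-PTAP peptide, 50 nM final, binding Tsg101 binding domain, 10 uM final; 20 min, r.t.; 10 mM HEPES pH 7.5, 0.15 M NaCl, 0.01% Tween 20, 3 mM EDTA, 0.1 mM TCEP.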
A number is an active result; – = inactive; ? = inconclusive; · = not tested or not shown; [ ] = remark or other dose. A selection: hits, their analogues and other compounds. The true share with any hit is near 6.6%. Unless noted, the call rests on the fitted dose curve; in most records, active means well fitted curve in the direction sought with a large enough effect; inconclusive means small, poorly fitted or top-dose-only effect, or another doubt; inactive means no such curve, though single readings can be large; an effect the other way counts as inactive or inconclusive.

SMILES	KB-V1 cytotox	RGS4 inh	SW480 rerep	MCF10A rerep	KB-3-1 cytotox	PTAP TSG101 blk
COc1ccc(CN2CN=C(Nc3nc4ccccc4s3)NC2)cc1	4.6µM	–	–	–	–	–
COCCCNC(=O)c1cccn2c(=O)c3cc4ccccc4cc3nc12	4.1µM	–	?	13µM	–	?
CCOc1ccccc1C(=O)N(Cc1cc(OC)c(OC)c(OC)c1)c1ccccn1	?	–	·	·	–	·
COc1ccc(-c2cn(-c3ccccc3)c3[n+]2CCS3)cc1	–	–	–	–	3.3µM	–
COc1ccc2nc(NC(=O)C3CCN(S(=O)(=O)c4cccs4)CC3)sc2c1	23µM	–	–	–	?	–
Nc1ccc(Br)cc1C(NCC(=O)O)c1ccccc1 (configuration not stated)	–	–	6.51µM	–	–	–
CCOC(=O)c1c(S(=O)(=O)NCC(=O)N(C)Cc2ccccc2)c(C)n(C)c1C	–	–	·	·	–	·
Cc1ccc(NC(NC(=O)c2ccccc2[N+](=O)[O-])C(Cl)(Cl)Cl)cc1 (configuration not stated)	21µM	–	–	–	–	–
CCOc1ccc(N(CC(=O)Nc2ccc(C)c(C)c2)S(C)(=O)=O)cc1	?	–	–	?	–	–
CN(C)CCNc1nc2sc3c(c2c(=O)n1Cc1ccccc1)CCCCC3	–	–	–	18.4µM	–	–
CCN(CC)CCN(C(=O)c1ccco1)c1nc2c(C)c(C)ccc2s1	–	–	·	·	–	·
Cc1ccc(NC(=O)CCCn2c(=O)c3cccn3c3cccnc32)cc1C	·	–	·	·	·	·
CCOC(=S)SCC(=O)Nc1nc(C)c(C)s1	–	–	–	18µM	?	–
NC(N)=N/N=C/c1ccc(OS(=O)(=O)c2ccccc2)cc1	–	–	5.8µM	18.4µM	–	–
O=C(CC(=O)OCc1ccccc1)OCc1ccccc1	–	–	–	–	–	–
Cc1nc(SCC(=O)N2c3ccccc3NC(=O)CC2C)c2c(C)c(C)sc2n1 (configuration not stated)	–	–	–	?	–	–
C=C(C)c1cccc(C(C)(C)NC(=O)Nc2ccc(C(C)=O)cc2)c1	18µM	–	?	?	–	–
CC(CNC(=O)c1ccc2nc(Cc3ccccc3)oc2c1)c1ccccc1 (configuration not stated)	–	–	·	·	?	·
CCN(CC)S(=O)(=O)c1ccc2c(c1)C(=NO)c1cc(S(=O)(=O)N(CC)CC)ccc1-2	12µM	–	?	8.2µM	6.5µM	–
Cc1ccc(NC(=O)c2c(Cl)n(C)c3ccccc23)cc1	6.5µM	–	?	?	?	–
CC(=O)Cc1nsc(NC(=O)c2ccc(-c3cc(Cl)ccc3Cl)o2)n1	?	–	?	?	?	–
COc1ccc(OCC(=O)Nc2ccccc2C(=O)OCc2cc(=O)n3nc(C)sc3n2)cc1	·	–	·	·	·	·
Cc1nc(SCC(=O)NC(C)c2ccccc2)c2oc3ccccc3c2n1 (configuration not stated)	5.2µM	–	–	?	–	–
O=C(CN1CCN(Cc2ccccc2)CC1)N1CCCc2c1c(=O)oc1ccc(O)cc21	14.6µM	–	–	20.6µM	?	–
CCOC(=O)c1ccc(NC(=S)N2CCSC2c2ccc(OC)cc2)cc1 (configuration not stated)	18.4µM	–	–	–	–	–
SMILES	KB-V1 cytotox	RGS4 inh	SW480 rerep	MCF10A rerep	KB-3-1 cytotox	PTAP TSG101 blk
Cc1cc(C)c2c(CC(=O)Nc3ccc(S(=O)(=O)N4CCCC(C)C4)cc3)coc2c1 (configuration not stated)	–	–	·	·	–	·
CCCN1C(=O)c2ccccc2NC1c1ccc(OC)c(COc2ccc([N+](=O)[O-])cc2)c1 (configuration not stated)	–	–	·	·	–	·
CCOCCCNC(=O)c1cc(=O)n(Cc2cccc(C)c2)c2ccccc12	9.2µM	–	?	?	?	–
CCC(C)NC(=O)c1cc2n(n1)CCCN(Cc1ccc(C)cc1)C2=O (configuration not stated)	?	–	·	·	–	·
CCCOc1cccc(C(=O)N(Cc2ccc(C)o2)C2CCS(=O)(=O)C2)c1 (configuration not stated)	·	–	·	·	·	·
Cc1cc2cc(CN(Cc3ccc4c(c3)OCO4)Cc3nnnn3C3CCCC3)c(=O)[nH]c2cc1C	?	–	–	–	–	–
CSc1ccc(/C=C/C(=O)c2c(O)cc(C)oc2=O)cc1	–	–	18.4µM	?	?	–
COc1ccc(CCNC(=O)c2cc3c(s2)-c2c(C)cccc2OC3)c(OC)c1	–	–	·	·	–	·
O=C(c1ccccc1Br)N1CCN(c2ccccn2)CC1	–	–	–	–	–	–
COc1ccc(-c2cc3c(=O)n(CC(=O)Nc4ccc(Cl)cc4)ncn3n2)cc1	?	–	–	–	–	–
COCCNC(=O)CN(CCc1ccccc1)S(=O)(=O)c1ccc(OC)cc1	18µM	–	–	–	–	–
O=C(C[n+]1cccc(Cl)c1)c1ccc(F)cc1	–	·	·	·	–	·
Cc1cc(C)nc(NS(=O)(=O)c2ccc(NC(=O)c3ccccc3[N+](=O)[O-])cc2)n1	–	–	–	–	–	–
CC(C)C(=O)Nc1cccc(COc2cccc(CN(Cc3ccccc3)C(=O)OC(C)(C)C)c2)c1	?	–	–	1.84µM	?	–
CCCN(CCC)C(=O)CSc1nc2ccccc2c(=O)n1CC1COc2ccccc2O1 (configuration not stated)	20.6µM	–	–	?	?	–
Cc1ccc2sc(N(CCCN(C)C)C(=O)CCS(=O)(=O)c3ccccc3)nc2c1C	–	–	?	?	16µM	–
CCN(CC)C(=O)Cn1ncc2c([nH]c3ccc(C)cc32)c1=O	–	–	·	·	–	·
Cc1ccc(-n2nc(C)c(NC(=O)CCl)c2C)cc1C	16.4µM	–	?	–	9.2µM	–
